Experimental data: PubChem BioAssay AID1159580 (chemical genetic matrix, 2015)
The campaign covered roughly 5,500 compounds. About 2,000 (36%) were called active. About 18% were inconclusive and are not listed. No stated cut-off is given here; in the data, active means normalized growth mostly below about 0.91 (no sharp cut-off); inconclusive means no clear call, values can overlap the other calls; inactive means mostly above about 0.92. This is one part of the list.

Test: chemical genetic growth profiling, strain panel (AID 1159580);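 further: tested at 20 µM; growth read once vehicle control cultures reached saturation at 30 °C; 1 = growth at the plate median or of vehicle wells; lower values mean less growth of the strain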
Conditions: growth OD

Measured: normalized growth

CN(N=O)C(=O)N[C@@H]1[C@@H](O)[C@H](O)[C@@H](CO)O[C@@H]1O
inactive: S. cerevisiae deletion strains, locus YJL187C, strain SWE1 (second series), active compounds read low 1.01 | S. cerevisiae deletion strains, locus YJR043C, strain POL32, active compounds read low 1.01 | S. cerevisiae deletion strains, locus YJR066W, strain TOR1, active compounds read low 0.99 | S. cerevisiae deletion strains, locus YKL009W, strain mrt4, active compounds read low 1.05 | S. cerevisiae deletion strains, locus YKL068W, active compounds read low 1 | S. cerevisiae deletion strains, locus YKL085W, strain MDH1 (second series), active compounds read low 1.01 | S. cerevisiae deletion strains, locus YKL085W, strain MDH1, active compounds read low 1.01 | S. cerevisiae deletion strains, locus YKL160W, strain elf1, active compounds read low 1.02 | S. cerevisiae deletion strains, locus YKR001C, strain vps1, active compounds read low 1 | S. cerevisiae deletion strains, locus YKR026C, strain gcn3, active compounds read low 0.973 | S. cerevisiae deletion strains, locus YKR091W, strain srl3, active compounds read low 0.988 | S. cerevisiae deletion strains, locus YLL001W, strain dnm1, active compounds read low 0.987 | S. cerevisiae deletion strains, locus YLL026W, active compounds read low 0.994 | S. cerevisiae deletion strains, locus YLL041C, strain sdh2, active compounds read low 0.971 | S. cerevisiae deletion strains, locus YLR027C, strain aat2, active compounds read low 1.01 | S. cerevisiae deletion strains, locus YLR039C, strain RIC1, active compounds read low 1.03 | S. cerevisiae deletion strains, locus YLR058C, strain SHM2, active compounds read low 1.01 | S. cerevisiae deletion strains, locus YLR102C, strain apc9, active compounds read low 0.999 | S. cerevisiae deletion strains, locus YLR113W, strain HOG1, active compounds read low 1.03 | S. cerevisiae deletion strains, locus YLR221C, strain rsa3, active compounds read low 0.99 | S. cerevisiae deletion strains, locus YLR258W, strain gsy2, active compounds read low 0.985 | S. cerevisiae deletion strains, locus YLR262C, strain YPT6 (second series), active compounds read low 0.978 | S. cerevisiae deletion strains, locus YLR262C, strain YPT6, active compounds read low 1.02 | S. cerevisiae deletion strains, locus YLR268W, strain sec22, active compounds read low 0.999 | S. cerevisiae deletion strains, locus YLR320W, strain mms22, active compounds read low 0.977 | S. cerevisiae deletion strains, locus YLR330W, strain CHS5, active compounds read low 1.01 | S. cerevisiae deletion strains, locus YLR342W, strain FKS1 (second series), active compounds read low 1.06 | S. cerevisiae deletion strains, locus YLR342W, strain FKS1, active compounds read low 1.01 | S. cerevisiae deletion strains, locus YLR357W, strain rsc2, active compounds read low 0.958 | S. cerevisiae deletion strains, locus YLR370C, strain arc18, active compounds read low 0.999 | S. cerevisiae deletion strains, locus YLR371W, strain rom2, active compounds read low 1.02 | S. cerevisiae deletion strains, locus YLR384C, strain iki3, active compounds read low 0.986 | S. cerevisiae deletion strains, locus YLR418C, strain cdc73, active compounds read low 0.994 | S. cerevisiae deletion strains, locus YML016C, strain PPZ1, active compounds read low 1 | S. cerevisiae deletion strains, locus YML032C, strain rad52, active compounds read low 1.02 | S. cerevisiae deletion strains, locus YML120C, strain ndi1, active compounds read low 0.986 | S. cerevisiae deletion strains, locus YML124C, strain tub3, active compounds read low 1 | S. cerevisiae deletion strains, locus YMR058W, strain fet3, active compounds read low 1 | S. cerevisiae deletion strains, locus YMR078C, strain ctf18, active compounds read low 1.01 | S. cerevisiae deletion strains, locus YMR125W, strain sto1, active compounds read low 0.954 | S. cerevisiae deletion strains, locus YMR129W, active compounds read low 1 | S. cerevisiae deletion strains, locus YMR205C, strain PFK2, active compounds read low 0.98 | S. cerevisiae deletion strains, locus YMR223W, strain ubp8, active compounds read low 1.04 | S. cerevisiae deletion strains, locus YMR231W, strain pep5, active compounds read low 0.994 | S. cerevisiae deletion strains, locus YMR307W, strain GAS1, active compounds read low 1.04 | S. cerevisiae deletion strains, locus YNL067W, strain RPL9B, active compounds read low 1.03 | S. cerevisiae deletion strains, locus YNL071W, strain lat1, active compounds read low 0.983 | S. cerevisiae deletion strains, locus YNL128W, strain TEP1, active compounds read low 1.03 | S. cerevisiae deletion strains, locus YNL153C, strain GIM3, active compounds read low 0.997 | S. cerevisiae deletion strains, locus YNL183C, strain NPR1, active compounds read low 0.983 | S. cerevisiae deletion strains, locus YNL209W, strain ssb2, active compounds read low 0.982 | S. cerevisiae deletion strains, locus YNL233W, strain BNI4, active compounds read low 1.01 | S. cerevisiae deletion strains, locus YNL248C, strain rpa49, active compounds read low 0.978 | S. cerevisiae deletion strains, locus YNL250W, strain rad50, active compounds read low 1.03 | S. cerevisiae deletion strains, locus YNL271C, strain bni1, active compounds read low 1 | S. cerevisiae deletion strains, locus YNL298W, strain CLA4, active compounds read low 1.01 | S. cerevisiae deletion strains, locus YNL307C, strain MCK1, active compounds read low 1.02 | S. cerevisiae deletion strains, locus YNL322C, strain KRE1 (second series), active compounds read low 1.01 | S. cerevisiae deletion strains, locus YNR049C, strain mso1, active compounds read low 0.983 | S. cerevisiae deletion strains, locus YNR052C, strain pop2, active compounds read low 1.01 | S. cerevisiae deletion strains, locus YOL012C, strain htz1 0.87 | S. cerevisiae deletion strains, locus YOL147C, strain pex11, active compounds read low 1.01 | S. cerevisiae deletion strains, locus YOR001W, strain rrp6, active compounds read low 0.995 | S. cerevisiae deletion strains, locus YOR061W, strain CKA2, active compounds read low 1.01 | S. cerevisiae deletion strains, locus YOR069W, strain VPS5, active compounds read low 1.01 | S. cerevisiae deletion strains, locus YOR070C, strain gyp1, active compounds read low 1.01 | S. cerevisiae deletion strains, locus YOR080W, strain dia2, active compounds read low 0.996 | S. cerevisiae deletion strains, locus YOR083W, strain WHI5, active compounds read low 0.986 | S. cerevisiae deletion strains, locus YOR106W, strain vam3, active compounds read low 1.01 | S. cerevisiae deletion strains, locus YOR136W, strain idh2, active compounds read low 1 | S. cerevisiae deletion strains, locus YOR144C, strain elg1, active compounds read low 1.01 | S. cerevisiae deletion strains, locus YOR184W, strain ser1, active compounds read low 1.01 | S. cerevisiae deletion strains, locus YOR231W, strain MKK1, active compounds read low 1.02 | S. cerevisiae deletion strains, locus YOR265W, strain rbl2, active compounds read low 1 | S. cerevisiae deletion strains, locus YOR270C, strain vph1, active compounds read low 0.936 | S. cerevisiae deletion strains, locus YOR290C, strain snf2, active compounds read low 1 | S. cerevisiae deletion strains, locus YOR316C, strain cot1, active compounds read low 1 | S. cerevisiae deletion strains, locus YPL051W, strain arl3, active compounds read low 1.02 | S. cerevisiae deletion strains, locus YPL078C, strain atp4, active compounds read low 0.993 | S. cerevisiae deletion strains, locus YPL106C, strain sse1, active compounds read low 1.02 | S. cerevisiae deletion strains, locus YPL240C, strain hsp82, active compounds read low 0.983 | S. cerevisiae deletion strains, locus YPL256C, strain CLN2, active compounds read low 1.06 | S. cerevisiae deletion strains, locus YPR119W, strain clb2, active compounds read low 1 | S. cerevisiae deletion strains, locus YPR141C, strain kar3, active compounds read low 0.996 | S. cerevisiae deletion strains, locus YPR163C, strain tif3, active compounds read low 1 | S. cerevisiae deletion strains, locus YPR167C, strain met16, active compounds read low 1.01 | S. cerevisiae deletion strains, strain wtn01, active compounds read low 1 | S. cerevisiae strains, strain wild type, active compounds read low 1.01
